# Results with a measured potency or affinity are listed apart. Values without a mark were called inactive.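 The calls were made as follows: active = every repeat run showing a signal drop whose fitted half-maximal concentration is at most twice the top tested concentration; inconclusive = repeat runs disagree, or flat partial drop, or poor fit; inactive = the rest.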
# Test: general mammalian cell viability loss – activator set, cherry-pick, cytotoxicity control for miR-122 modulator project, dose response (AID 720690);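 also: 0% = neutral control wells and -100% = MG132 cytotoxic control wells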
# Settings: HEK293T viability, CellTiter-Glo luminescence, 48 h; series mostly up to 26 µM; activity change, negative = cytotoxicity: at the top concentration
row,Structure (SMILES),"activity change, negative = cytotoxicity"
1,C[C@H]1CN([C@@H](C)CO)C(=O)c2cc(-c3ccc(C#N)cc3)cnc2O[C@H]1CN(C)C(=O)Nc1ccc(C(F)(F)F)cc1,-12.8%
2,Cc1cc(CN(C)C(=O)c2cc(COc3ccc4ncccc4c3)on2)on1,-14%
3,c1ccc(-c2nnc3n2CCCC3)cc1,4.33%
4,CCOC(=O)c1ccc(NC(=O)c2ccc(CN3CCOCC3)cc2)cc1,-13.2%
5,COC(=O)C[C@@H]1CC[C@@H]2[C@@H](COc3ccc(NC(=O)c4cc(F)cc(F)c4)cc3C(=O)N2C)O1,-13.6%
6,COC(=O)C[C@@H]1CC[C@H]2[C@@H](COc3ccc(NC(=O)c4ccc(C(F)(F)F)cc4)cc3C(=O)N2C)O1,-25.1% [at 23.5 µM]
7,C/C=C/c1ccc([C@@H]2[C@@H](CN(C(=O)COC)C(C)C)N(C(C)=O)[C@H]2CO)cc1,-16.8%
8,COCC(=O)N1[C@H](CO)[C@H]2c3ccccc3N(C(=O)c3ccccc3F)C[C@H]21,-7.76% [at 23.5 µM]
9,CN1C(=O)c2cc(NC(=O)Nc3cccc(Cl)c3)ccc2OC[C@@H]2O[C@H](CC(=O)NCCc3ccncc3)CC[C@H]21,15.3%
10,C[C@H](CO)N1C[C@H](C)[C@H](CN(C)C(=O)Nc2ccc3c(c2)OCO3)Oc2ncc(-c3cccc(C(F)(F)F)c3)cc2C1=O,-28.7%
11,CNC(=O)C[C@H]1CC[C@@H]2[C@H](COc3ccc(NC(=O)Nc4ccc(F)c(F)c4)cc3C(=O)N2C)O1,3.16%
12,COCC(=O)N(C[C@H]1[C@H](c2ccccc2)[C@@H](CO)N1C(=O)NC(C)C)C(C)C,5.41%
13,OC[C@H]1[C@@H](c2ccccc2)[C@@H](CNCC2CCC2)N1CC1CC1,-5.03%
14,CCC(=O)N1[C@H](CO)[C@H]2c3ccccc3N(C(=O)CC(F)(F)F)C[C@H]21,-6.13% [at 23.5 µM]
15,Cc1cccc(C)c1NC(=O)CSCC(=O)c1ccc(O)c(O)c1,7.16%
16,COCC(=O)N(C[C@@H]1N[C@H](CO)[C@H]1c1ccc(-c2cccnc2)cc1)C(C)C,-2.06%
17,O=C(NC[C@@H]1N[C@@H](CO)[C@H]1c1ccccc1)C1CCC1,-1.63%
18,O=C(COC(=O)c1ccccc1)Nc1cc(Cl)ccc1Oc1ccccc1,-5.95%
19,CN1C(=O)c2cc(NC(=O)Cc3ccccc3)ccc2OC[C@H]2O[C@@H](CC(=O)NC3CCC3)CC[C@@H]21,1.07%
20,COc1cccc(-c2ccc3c(c2)O[C@H](CN(C)C(=O)C2CCOCC2)[C@H](C)CN([C@@H](C)CO)S3(=O)=O)c1,-9.25%
21,COc1ccccc1CNc1nc(NCC2CC2)nc2ccsc12,-34.7%
22,CC(=O)N1[C@H](CN(C(=O)c2ccc(F)cc2)C(C)C)[C@H](c2ccccc2)[C@@H]1CO,-14.4% [at 23.5 µM]
23,C/C=C/c1ccc([C@@H]2[C@@H](CO)N(C(C)=O)[C@H]2CN(C(=O)COC)C(C)C)cc1,-1.5%
24,CCC(=O)N1[C@H](CO)[C@@H](c2ccccc2)[C@H]1CN(C(C)C)S(C)(=O)=O,-14.6%
25,CO[C@@H]1CN(C)C(=O)c2ccc(NC(=O)c3nc4ccccc4s3)cc2OC[C@H](C)N(Cc2cccnc2)C[C@H]1C,-2.46%
26,COC(=O)C[C@H]1CC[C@@H]2[C@@H](COc3ccc(NC(=O)Nc4ccc(Cl)cc4)cc3C(=O)N2C)O1,-8.59%
27,CN1C(=O)c2cc(NC(=O)Nc3ccccc3F)ccc2OC[C@@H]2O[C@@H](CC(=O)NCc3ccc(-c4ccccc4)cc3)CC[C@H]21,-12.3%

# Source: PubChem BioAssay AID720690 (Broad Institute, 2013)
